{
  "source": "PubChem BioAssay AID720697",
  "about": "(Broad Institute, 2013)",
  "note": "Results with a measured potency or affinity are listed apart. Results filed as inconclusive are left out. A number with no mark means an inactive call.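 Rule for the calls: active = signal loss with fitted half-maximal concentration at or below twice the top valid tested dose in every test run; inconclusive = runs disagree, flat 30 to 70% signal loss, or poor fit; inactive = all runs flat, opposite direction, or potency beyond limit.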",
  "data": [
    {"assay": "HEK293T cytotoxicity, dose response, cytotoxicity control for miR-122 modulator project, cell-based, inhibitor set, cherry-pick, set 2 (AID 720697);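 note: 0% = median of neutral control wells and -100% = MG132 positive control wells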", "settings": "HEK293T viability, CellTiter-Glo luminescence, 48 h; series mostly up to 26 µM; activity change, negative = cytotoxicity: at the top concentration", "values": [
      {"smiles": "O=C(CSc1nc2ccccc2s1)N1CCOCC1", "activity change, negative = cytotoxicity": "56.6%"},
      {"smiles": "CNC(=O)C[C@H]1CC[C@H]2[C@H](COc3ccc(NC(=O)c4cccc(F)c4)cc3C(=O)N2C)O1", "activity change, negative = cytotoxicity": "80%"},
      {"smiles": "CC(C)Oc1ccc(CNCCC2(C(C)C)CCOC(C)(C)C2)cc1", "note": "(stereo unspecified)", "activity change, negative = cytotoxicity": "76.1%"},
      {"smiles": "Cc1nnc(NC(=O)CSc2nc(C(C)C)nc3sc(C)c(C)c23)s1", "activity change, negative = cytotoxicity": "-23.9%"},
      {"smiles": "COc1ccc(C#Cc2ccc3c(c2)O[C@H](CN(C)C(=O)CN2CCOCC2)[C@H](C)CN([C@@H](C)CO)S3(=O)=O)cc1", "activity change, negative = cytotoxicity": "86.8%"},
      {"smiles": "Cc1cc(CN(C)C(=O)c2cc(COc3ccc4ncccc4c3)on2)on1", "activity change, negative = cytotoxicity": "15.5%"},
      {"smiles": "CC(=O)N=c1scc(-c2ccccc2)n1-c1cccc(O)c1", "activity change, negative = cytotoxicity": "-11.9%"},
      {"smiles": "CN(C)CCCNC(=O)C[C@H]1CC[C@H]2[C@@H](COc3ccc(NC(=O)c4ccccc4F)cc3C(=O)N2C)O1", "activity change, negative = cytotoxicity": "42.9%"},
      {"smiles": "Cc1cccc(-n2ncc(Cl)c(Cl)c2=O)c1", "activity change, negative = cytotoxicity": "-3.19% [at 6 µM]"},
      {"smiles": "CN1C(=O)c2cc(NC(=O)Nc3ccccc3F)ccc2OC[C@@H]2O[C@@H](CC(=O)NCc3ccc(-c4ccccc4)cc3)CC[C@@H]21", "activity change, negative = cytotoxicity": "9.96%"},
      {"smiles": "CC(=O)N(C[C@@H]1N[C@@H](CO)[C@H]1c1ccc(-c2ccccc2)cc1)C(C)C", "activity change, negative = cytotoxicity": "51.5%"},
      {"smiles": "COc1cccc(C(=O)Nc2ccc3c(c2)C(=O)N(C)[C@@H]2CC[C@H](CC(=O)NCc4ccc(F)cc4)O[C@@H]2CO3)c1", "activity change, negative = cytotoxicity": "-15.2%"},
      {"smiles": "O=C(COC(=O)Cc1ccc(S(=O)(=O)N2CCOCC2)s1)Nc1ccc2c(c1)OCO2", "activity change, negative = cytotoxicity": "61.9%"},
      {"smiles": "CN1C(=O)c2cc(NC(=O)c3cccc(F)c3)ccc2OC[C@@H]2O[C@@H](CC(=O)Nc3ccccc3)CC[C@@H]21", "activity change, negative = cytotoxicity": "138% [at 23.5 µM]"},
      {"smiles": "Cc1ccc(S(=O)(=O)Nc2ccc3c(c2)C(=O)N(C)[C@@H]2CC[C@H](CC(=O)NCCc4ccncc4)O[C@@H]2CO3)cc1", "activity change, negative = cytotoxicity": "147%"},
      {"smiles": "Cc1cc(C)cc(NC(=O)c2ccc(CSc3nnc(C)s3)cc2)c1", "activity change, negative = cytotoxicity": "133%"},
      {"smiles": "COc1ccc(S(=O)(=O)Nc2cc(C)cc(C)n2)c2ccccc12", "activity change, negative = cytotoxicity": "17.9%"},
      {"smiles": "C[C@H](CO)N1C[C@H](C)[C@@H](CN(C)CC2CCCCC2)OCCCC[C@H](C)Oc2ccc(NC(=O)Nc3cccc4ccccc34)cc2C1=O", "activity change, negative = cytotoxicity": "-41.4%"},
      {"smiles": "CC#CCCCC(=O)Nc1ccccc1C(=O)O", "activity change, negative = cytotoxicity": "81.9%"},
      {"smiles": "O=C(c1cccnc1)N1C[C@H]2[C@@H](c3ccccc31)[C@H](CO)N2C(=O)Nc1ccccc1Cl", "activity change, negative = cytotoxicity": "136% [at 23.5 µM]"},
      {"smiles": "CO[C@H]1CN(C)C(=O)c2cc(NC(C)=O)ccc2OC[C@@H](C)N(C(=O)CC2CC2)C[C@H]1C", "activity change, negative = cytotoxicity": "61.8%"},
      {"smiles": "CC(=O)Nc1ccc(S(=O)(=O)Nc2ccc(S(=O)(=O)Nc3nc(C)cc(C)n3)cc2)cc1", "activity change, negative = cytotoxicity": "100%"},
      {"smiles": "COc1ccc(S(=O)(=O)Nc2ccc3c(c2)CC(=O)N([C@@H](C)CO)C[C@@H](C)[C@H](CN(C)Cc2ccc(-c4ccccc4)cc2)O3)cc1", "activity change, negative = cytotoxicity": "-43.3%"},
      {"smiles": "CCCNC(=O)C[C@@H]1CC[C@@H]2[C@H](COc3ccc(NC(=O)c4cc(F)cc(F)c4)cc3C(=O)N2C)O1", "activity change, negative = cytotoxicity": "61.1%"},
      {"smiles": "C/C=C/c1ccc2c(c1)O[C@H](CN(C)C(=O)Nc1cccc(F)c1)[C@H](C)CN([C@@H](C)CO)S2(=O)=O", "activity change, negative = cytotoxicity": "14.2%"},
      {"smiles": "Cc1ccc(S(=O)(=O)NCCCNS(C)(=O)=O)cc1", "activity change, negative = cytotoxicity": "-34.2%"},
      {"smiles": "CN1C(=O)c2cc(NC(=O)C3CCOCC3)ccc2OC[C@H]2O[C@H](CC(=O)NCc3ccc4c(c3)OCO4)CC[C@@H]21", "activity change, negative = cytotoxicity": "128%"},
      {"smiles": "CCCNC(=O)N1[C@H](CNC(C)=O)[C@H](c2ccc(C3=CCCC3)cc2)[C@@H]1CO", "activity change, negative = cytotoxicity": "139%"},
      {"smiles": "COc1ccccc1NC(=O)N1CCCCN2[C@H](CO)[C@H](c3ccc(C#CC4CCCC4)cc3)[C@H]2C1", "activity change, negative = cytotoxicity": "91.3%"},
      {"smiles": "CCCNC(=O)C[C@@H]1CC[C@H]2[C@@H](COc3ccc(NC(=O)c4ccc(C(F)(F)F)cc4)cc3C(=O)N2C)O1", "activity change, negative = cytotoxicity": "36.1%"},
      {"smiles": "CNC(=O)C[C@H]1CC[C@@H]2[C@H](COc3ccc(NC(=O)c4cccc(OC)c4)cc3C(=O)N2C)O1", "activity change, negative = cytotoxicity": "136% [at 23.5 µM]"},
      {"smiles": "O=C(CNCCC1=CCCCC1)Nc1ccccc1N1CCCCCC1", "activity change, negative = cytotoxicity": "-14.3%"},
      {"smiles": "COc1cccc(NC(=O)Nc2ccc3c(c2)C(=O)N(C)[C@@H]2CC[C@H](CC(=O)O)O[C@H]2CO3)c1", "activity change, negative = cytotoxicity": "90.2%"},
      {"smiles": "CCCNC(=O)C[C@H]1CC[C@@H]2[C@H](COc3ccc(NS(=O)(=O)c4ccccc4C)cc3C(=O)N2C)O1", "activity change, negative = cytotoxicity": "18.6% [at 23.5 µM]"},
      {"smiles": "CNC(=O)C[C@H]1CC[C@@H]2[C@H](COc3ccc(NC(=O)c4ccc(OC)cc4)cc3C(=O)N2C)O1", "activity change, negative = cytotoxicity": "61.1%"},
      {"smiles": "CN1C(=O)c2cc(NC(=O)c3ccc(C(F)(F)F)cc3)ccc2OC[C@@H]2O[C@H](CC(=O)NC3Cc4ccccc4C3)CC[C@H]21", "activity change, negative = cytotoxicity": "85.2%"}
    ]}
  ]
}
